Rows were chosen to be rich in hits. Some 19% of all compounds tested hit in one or more screens of this group.
DT40 TDP1 CPT: growth inhibition of DT40 Tdp1-/-;hTDP1 cells with camptothecin (screen for TDP1 inhibitors); chicken DT40 Tdp1-/-;hTDP1 cells + 20 nM CPT, ATP luminescence, 48 h; Potency, µM (doses to about 46.2 µM), for the others: top-dose activity change, negative = growth inhibition, actives largely listed as inhibitors; 12% of 420,000 active; note: nearly all actives have a fitted effect of over 55% in size
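Chicken DT40 Tdp1-/- cells complemented with human TDP1, 400 cells/well, exposed to compounds plus 20 nM camptothecin for at least 48 h at 37 C; viability read as ATP content by CellTiter-Glo luminescence.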
RORgamma inh: ROR gamma (mouse) transcription inhibition; P51450; Drosophila S2 Gal4-RORgamma UAS-luciferase reporter, 20 h; Potency, µM (series often up to 53.6 µM), for the others: at the top dose activity change, negative = inhibition, actives largely listed as inhibitors; 5.4% of 310,000 active; AID 2551; note: nearly all actives have a fitted effect of over 60% in size
Target sequence (P51450 whole entry, looked up, the tested form may be a part): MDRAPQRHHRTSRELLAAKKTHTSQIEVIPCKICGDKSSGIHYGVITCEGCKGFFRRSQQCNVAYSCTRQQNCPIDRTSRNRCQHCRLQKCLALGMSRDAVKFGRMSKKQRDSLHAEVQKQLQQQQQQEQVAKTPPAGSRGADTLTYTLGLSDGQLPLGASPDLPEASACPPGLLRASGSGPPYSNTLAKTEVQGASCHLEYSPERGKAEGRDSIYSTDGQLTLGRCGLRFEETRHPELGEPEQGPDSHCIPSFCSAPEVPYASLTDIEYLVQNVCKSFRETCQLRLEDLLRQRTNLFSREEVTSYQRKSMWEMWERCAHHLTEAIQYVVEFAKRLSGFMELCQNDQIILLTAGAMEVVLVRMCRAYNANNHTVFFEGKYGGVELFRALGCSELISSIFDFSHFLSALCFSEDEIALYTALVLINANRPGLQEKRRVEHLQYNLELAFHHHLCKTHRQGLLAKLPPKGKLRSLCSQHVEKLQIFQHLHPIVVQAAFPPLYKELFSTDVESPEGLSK
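Stable Schneider cell line, Gal4 DNA-binding domain fused to ROR gamma, UAS-luciferase. Cmpd 1 hr RT → CuSO4 700 uM final → 20 hr RT → luciferase reagent 10 min → luminescence.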
VP16 counter: inhibits Gal4-VP16 luciferase reporter, ROR gamma counter-screen. Drosophila S2 Gal4-VP16 UAS-luciferase, luminescence, 20 h. Potency, µM (titrated, usually from 53.6 µM), inactives show top-dose activity, negative = inhibition, usual class: inhibitors. 3.5% of 310,000 active;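 note: Gal4-VP16 expression switched on by copper sulfate through the metallothionein promoter; nearly all actives have a fitted effect of over 50% in size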
DT40 TDP1 no CPT: qHTS for Inhibitors of human tyrosyl-DNA phosphodiesterase 1 (TDP1): qHTS in cells in absence of CPT; DT40 Tdp1-/- hTDP1 cells, no CPT, ATP luminescence, 48 h; Potency, µM (highest dose often 46.2 µM), for the others: at the top dose activity change, negative = growth inhibition, most hits filed as inhibitors; AID 686978, 2013; 15% of 420,000 active; note: nearly all actives have a fitted effect of over 55% in size
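Camptothecin absent (DMSO only). Human TDP1-complemented DT40 knockout cells, 400 cells/well, 37 °C for minimum 48 hr; ATP measured via CellTiter-Glo, 30 min dark incubation, luminescence.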
TDP1 inh: TDP1 (human) enzyme inhibition; recombinant TDP1, AlphaScreen DNA substrate cleavage; Potency, µM (top dose mostly 130 µM), for inactives: top-dose activity change, negative = inhibition, usual class: inhibitors; 0.28% of 350,000 active; Q9NUW8; note: nearly all actives have a fitted effect of over 40% in size
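Tdp1 1 nM final; 15 min RT w/ cpd; substrate 15 nM, 5 min; beads 10 ug/ml, 10 min; AlphaScreen read. Neg ctrl: no enzyme.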
An asterisk follows results filed as active; ? = inconclusive; . = no result shown; [ ] = remark or other dose. Calls come from the whole dose curve; as a rule, active = well fitted curve in the direction sought with a large enough effect; inconclusive = small, poorly fitted or top-dose-only effect, or another doubt; inactive = no such curve, though single readings can be large; an effect the other way counts as inactive or inconclusive. % is set by controls: 0 for no effect and ±100 for the full control effect; potency is the fitted concentration of half-maximal effect.

SMILES	DT40 TDP1 CPT	RORgamma inh	VP16 counter	DT40 TDP1 no CPT	TDP1 inh
CCn1c(=O)cc(SCC(=O)NCc2ccc(C)o2)c2ccccc21	15µM*	3%	-1%	13µM*	7%
N#CC1=C2SC=C(c3ccc(Br)cc3)N2CCCC1=O	?	?	6%	23µM*	-4%
O=C1C=C(c2ccc(Oc3ccccc3)cc2)C[C@@H](c2ccc(F)cc2)C1	18µM*	.	.	?	-4%
Cc1c(C(=O)Nc2cccc(-c3nc4ccccc4s3)c2)oc2ccccc12	16µM*	.	.	18µM*	-5%
Cc1cc(NC(=O)CN(C)S(=O)(=O)c2cccc(Cl)c2)no1	3%	?	-5%	8%	2%
CCCNC(=S)Nc1ccccc1	10%	10µM*	?	8%	4%
COc1cccc(N2CCN(C(=O)C(CCSC)NS(=O)(=O)c3ccc4c(c3)oc(=O)n4C)CC2)c1 (centres undefined)	-22%	.	.	-18%	6%
CC(NCC(=O)Nc1cc(S(=O)(=O)N2CCCCCC2)ccc1Cl)c1ccccc1 (centres undefined)	18µM*	23%	1%	13µM*	.
Cc1ccc2cc(CN(CC3CCCO3)S(=O)(=O)c3ccc4c(c3)OCCO4)c(=O)[nH]c2c1C (centres undefined)	18µM*	.	.	21µM*	.
Nc1ccc2[nH]ncc2c1	18µM*	3%	-6%	21µM*	4%
Cc1ccc(-c2nc(CCNC(=O)C(=O)Nc3ccc(C)cc3C)cs2)cc1	-3%	.	.	-20%	0%
COc1cccc(SCc2noc(C(=O)NCCC(C)C)c2C(=O)NCCC(C)C)c1	18µM*	.	.	15µM*	.
CCCc1cc(=O)[nH]c(SCC(=O)Nc2nonc2N)n1	-7%	3%	-5%	-12%	2%
COC(=O)[C@@H](NC(=O)NC1CCCCC1C)C(C)C (some centres undefined)	7%	14%	0%	-6%	-1%
N=c1n(CC(=O)c2ccc(Br)s2)c2ccccc2n1Cc1ccccc1	5.2µM*	10µM*	14µM*	4.6µM*	-5%
Brc1cccc2sc(N3CCN(c4ccccc4)CC3)nc12	11%	17%	-28%	-4%	2%
O=[N+]([O-])c1ccc(N/N=C/c2cccnc2)cc1	5.8µM*	?	5%	6.5µM*	.
CC(/C=C\C=C\c1ccccc1)=N\NC(=O)c1cncc(Br)c1	7.3µM*	4.5µM*	6.3µM*	7.3µM*	5%
Cn1cnc2c(N3CCCCC3)nccc21	-7%	2%	26%	6%	3%
Cc1ccc2cc(C)c3nnc(SCC(=O)NCc4ccco4)n3c2c1	3%	12%	-1%	-7%	50µM*
Cc1cccc(Nc2nc(N)nc(CN3CCN(c4ccccc4)CC3)n2)c1	?	-41%	-1%	?	8%
COc1ccc(-n2nnnc2SCC(=O)Nc2cccc(NC(C)=O)c2)cc1OC	?	-23%	-6%	-23%	4%

Source: PubChem (National Center for Advancing Translational Sciences (NCATS))
